About 83,000 compounds went through this panel and 20% of them were active in at least one assay; those are over-represented in the sample as a whole.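 The test compound was applied at a single concentration to cells in 96-well plates for 48 hours, and percent growth was recorded.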 Values without a mark were called inactive. Activity calls are given as the source filed them.

Results on 40 compounds are retold here after PubChem BioAssay (NCI).

For this experiment, the system named is OVCAR-4 ovarian. Description: NCI-60 one-dose screen, 48 h (100 = growth as untreated, 0 = no growth, -100 = all killed). Particulars: 10 µM unless noted. How it is done:
Growth inhibition of the OVCAR-4 human tumor cell line is measured as a screen for anti-cancer activity. Cells are grown in 96 well plates and exposed to the test compound for 48 hours. Compounds are tested at a single concentration, which is 10^-5 M for most compounds. The reported endpoint is percent growth (GI% or GIPRCNT), where numbers from 0 - 100% represent growth inhibition, and numbers from -100% - 0 represent cell death. For example, a value of 40 represents 60% growth inhibition. A value of 0 means no net growth occurred over the course of the experiment. A value of -40 indicates 40% of cells at the beginning of the experiment died by the end of the experiment. A value of -100 means all cells are dead at the end of the experiment.
NCI-60 Human Tumor Cell Lines Screen was performed using the standard one-dose NCI protocol, which is described in more detail at https://dtp.cancer.gov/discovery_development/nci-60/default.htm.
Compounds with GIPRCNT values below 10 were considered active. Activity score was based on GIPRCNT using the following formula: […]
Score is 0 for GIPRCNT values of 100 or above, 50 for GIPRCNT values of 0, and 100 for GIPRCNT values of -100.
As for `O=C(Nc1ccc2ncnc(Nc3cccc(C(F)(F)F)c3)c2c1)c1cccs1`, the growth is 33.1%.

With `Cc1cc(C)cc(Nc2nccc(-c3c(-c4ccc(F)cc4)ncn3C3CCNCC3)n2)c1`, the growth was 30.3%.

With `NC[C@@H]1CCN(c2cc3c(cc2F)c(=O)n(N)c(=O)n3Cc2ccc(-c3ccccc3)cc2)C1`, the growth is 97.4%. For `Cc1nnc(/N=C2\NC(=O)/C(=C/c3ccc(N(C)C)cc3)S2)s1` the value was 75.4%; for `Oc1c(CCl)cc(Cl)cc1Cc1cc(Cl)cc(Cc2cc(Cl)cc(CCl)c2O)c1O`, 48%.

In the case of `Nc1c(C(=O)Nc2ccccn2)sc2nc3c(cc12)CCCCC3`, the growth is 53.5%. The value for `CCn1cc(C(=O)O)c(=O)c2cc(F)c(N3CCN(CC(=O)Nc4ccc(/C(C)=N/OC)cc4)CC3)cc21` was 103%; that for `C1=CC2=CC=C3C=CC=C4C(c5nc6c7ccccc7c7ccccc7c6[nH]5)=CC(=C1)C2C34` (stereo not given) was 119%; that for `OCCNc1nc(NCCO)nc(Nc2ccc(C3=NN(c4cc(Cl)cc(Cl)c4)C(c4ccc(Cl)cc4)C3)cc2)n1` (stereo not given) was -17.6% (active). Regarding `COc1cc(NCC(=O)Nc2cc(Nc3cccc(C(F)(F)F)c3)ncn2)c(Cl)c(OC)c1Cl`, the growth is 99.2%. For `COc1cc(C(=O)Nc2cc(O)c(C/C=C(\C)CCC=C(C)C)c(O)c2)cc2c1O[C@]1(C)CC[C@@H](O)C(C)(C)[C@H]1C2` the value was 32.8%. For `CN(C)c1ccc(-c2ccc3[nH]c(=O)nc(-c4ccc(F)cc4)c3c2)cn1` the value was 66.5%. `COc1ccc(-c2nnc(N3CCN(C(=O)CN4CCN(c5ccccc5)CC4)CC3)nc2-c2ccc(OC)cc2)cc1`: the growth is 24.4%. Take `CC(C)(C)CC(C)(C)Cc1ccc(OCCOCC[N+](C)(C)Cc2ccccc2)cc1`: the growth was 7.03% (active). The value for `CC1(C)[C@@H](O)CC[C@]2(C)[C@H]3CC[C@@H]4[C@H]5[C@H](c6cn(-c7ccccc7)nn6)CC[C@]5(CO)CC[C@@]4(C)[C@]3(C)CC[C@@H]12` was 98.3%; that for `COc1cc(/C=N/Nc2nc(-c3ccc(F)cc3)c(C#N)c(N3CCOCC3)n2)ccc1O` was 89.8%.

`Cn1cc(-c2ccc3c(c2)ncn3-c2ccc(CC(=O)Nc3cc(C(C)(C)C)on3)cc2)cn1`: the growth was 12.3%.

Take `CCCCn1c(=O)c(/C=C/C(=O)/C=C/c2ccc(OC)cc2)cc2cc(Cl)ccc21`: the growth was 42.9%. The value for `CN(C)C1=NCCN1` was 114%; that for `CCOC(=O)c1sc(/N=C2\NC(=O)/C(=C/c3ccc(N4CCN(C)CC4)cc3)S2)nc1C` was 103%; that for `CCOC(=O)c1c(C(F)(F)F)n([O-])c2ccc(Cl)cc2[n+]1=O` was -35.3% (active).

For `CCCn1cc(/C=N\N=C2\C(=O)Nc3ccc(C)cc32)c2ccccc21`, the growth was 41.8%. As to `C=C1C(=O)O[C@H]2[C@H]1CC/C(COC(=O)c1cc3ccccc3o1)=C\CC[C@@]1(C)O[C@@H]21`, the growth is -10.5% (active). The value for `O=C1CCc2ccccc2N1` was 94.7%; that for `Cc1cc(NC(=O)CNc2nc(Oc3ccc(F)cc3)nc(-c3ccc(F)cc3)n2)ccc1Cl` was 105%; that for `C=C1C(=O)O[C@H]2[C@H]1CC/C(COC(=O)Nc1nc3ccccc3[nH]1)=C\CC[C@@]1(C)O[C@@H]21` was 81.3%. For `COc1ccc(C(=O)c2cc(OC)c(C)c(OC)c2)cc1OC(=O)CCl` the value was 60.1%. For `CSc1cccc(NC(=O)Nc2nc3c(C)cccc3s2)c1` the value was 85%; for `COC(=O)c1nc(-c2ccccc2)oc1S(=O)(=O)n1nc(-c2ccccc2)cc1N`, 107%; for `CCCCCCN1C(=O)CN=C1Nc1ccc2cc3ccc(NC4=NCC(=O)N4CCCCCC)cc3nc2c1`, 55.6%. As for `CN(C)CSc1nc2ccccc2s1`, the growth was 102%. With `O=C1c2ccccc2C(=O)c2c1oc1c2c(=O)[nH]c2ccccc21`, the growth was -5.49% (active).

As to `Cc1ccc2nc3nc4ccc[nH]c4cc3c2c1`, the growth is 65.8%. For `Nc1cc(N)c(S(=O)(=O)O)cc1N=Nc1cc([N+](=O)[O-])ccc1O` the value was 109%; for `CN(C)[C@@H]1C(=O)C(C(N)=O)=C(O)[C@@]2(O)C(=O)C3=C(O)c4c(O)cc(CN5CCc6ccccc6C5)c(Cl)c4C[C@H]3C[C@@H]12`, -44.5% (active). As to `O=C(C[n+]1cccc2cc(Cl)ccc21)c1ccc2c(c1)CCCC2`, the growth was 16.2%. For `COC(=O)CCc1cc(O)c2c(c1)[C@@H](C(=O)OC)[C@H](c1ccc(O)c(O)c1)O2` the value was 83%; for `C=C(C)[C@@H]1CC[C@]2(C(=O)O)CC[C@]3(C)[C@H](CC[C@@H]4[C@@]5(C)C[C@@H](CC#Cc6ccccc6C)C(=O)C(C)(C)[C@@H]5CC[C@]43C)[C@@H]12`, 31.4%. For `COc1ccc2c(c1)/C(=C1\S/C(=N/c3nnc(C)s3)NC1=O)C(=O)N2Cc1ccc(Cl)cc1`, the growth was 44.7%. The value for `O=C(O)COc1ccc2c(=O)c3sc4c(=O)c5ccccc5c(=O)c4c3c(=O)c2c1` was 27.8%.
